Experimental data reported in PubChem BioAssay (Tox21).
“And” between values parts separate entries of the source, which are not always exact repeats. Equal values may be shown once. Results filed as inconclusive are left out. The source made the active and inactive calls. Calls follow the shape of the dose curve; as a rule, active = well fitted curve in the direction sought with a large enough effect in the repeat runs; inconclusive = weak or mixed curves; inactive = no such curve, though single readings can be large; an effect the other way counts as inactive or inconclusive.

Legend:
[1] = Human pregnane X receptor (PXR) small molecule agonists, qHTS cell viability counter screen (AID 1346977); also: nearly all actives have a fitted effect of over 50% in size; also: potency is read from the fitted curve at half-maximal effect
How it was run: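 HepG2 cells stably carrying the PXR-Luc reporter are cultured with 5% charcoal-stripped FBS and treated with compounds for 24hr. CellTiter-Fluor is added at 23hr and fluorescence is read after 1hr.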

[2] = Caspase-3/7 induction in HepG2 cells by small molecules, qHTS assay (AID 1346978); also: nearly all actives have a fitted effect of over 15% in size
How it was run: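 Wild-type HepG2 cells (2,000/well) were settled 5 h at 37 C, 5% CO2, then exposed to compounds in DMSO for 17 h. Caspase-3/7 activity was read by luminescence 30 min after adding Caspase-Glo 3/7 reagent at room temperature.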

[3] = Caspase-3/7 induction in CHO-K1 cells by small molecules, qHTS cell viability counter screen (AID 1346979); also: nearly all actives have a fitted effect of over 35% in size; also: potency is read from the fitted curve at half-maximal effect
How it was run: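 Seeding: 1,500 CHO-K1 cells/well. Rest: 5hr, 37C. Treatment: compounds in DMSO, 16hr. Read: CellTiter-Fluor, 1hr, fluorescence.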

[4] = Caspase-3/7 induction in CHO-K1 cells by small molecules, qHTS assay (AID 1346980); also: nearly all actives have a fitted effect of over 15% in size
How it was run: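 Wild-type cells were seeded at 1,500 per well and settled 5 hr at 37 C, 5% CO2, then exposed to DMSO-dissolved compounds for 17 hr. Caspase-Glo 3/7 reagent was added, and luminescence was read after 30min at room temperature.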

[5] = Caspase-3/7 induction in HepG2 cells by small molecules, qHTS cell viability counter screen (AID 1346981); also: series mostly up to about 92 µM; nearly all actives have a fitted effect of over 30% in size
How it was run: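 Counter screen for cytotoxicity: HepG2 exposed 16 hr to compounds, then CellTiter-Fluor viability signal (fluorescence, 1 hr reagent incubation).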

[6] = biological target: Nuclear receptor subfamily 1 group I member 2 (Homo sapiens) (UniProt O75469); assay: Human pregnane X receptor (PXR) small molecule agonists, qHTS assay (AID 1346982); also: nearly all actives have a fitted effect of over 35% in size; also: potency is read from the fitted curve at half-maximal effect
Chain of Nuclear receptor subfamily 1 group I member 2 (Homo sapiens) (O75469 whole entry, looked up): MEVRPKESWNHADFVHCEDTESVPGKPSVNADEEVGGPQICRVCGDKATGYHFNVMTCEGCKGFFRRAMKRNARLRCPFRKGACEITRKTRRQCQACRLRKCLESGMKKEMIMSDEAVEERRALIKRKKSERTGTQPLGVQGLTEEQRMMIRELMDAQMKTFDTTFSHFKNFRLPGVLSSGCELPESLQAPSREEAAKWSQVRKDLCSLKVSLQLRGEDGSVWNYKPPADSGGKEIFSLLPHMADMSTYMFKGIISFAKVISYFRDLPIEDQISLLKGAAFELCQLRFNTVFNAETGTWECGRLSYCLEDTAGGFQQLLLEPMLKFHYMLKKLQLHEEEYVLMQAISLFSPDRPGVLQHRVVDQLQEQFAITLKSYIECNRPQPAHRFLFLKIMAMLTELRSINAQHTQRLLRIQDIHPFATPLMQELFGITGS
How it was run: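 Luminescence (ONE-Glo, 30 min RT) after 24 hr compound exposure of PXR-Luc HepG2 cells; cells rested 5 hr post-plating in 5% charcoal-stripped FBS medium.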

[7] = biological target: Cytochrome P450 2C9 (Homo sapiens) (UniProt P11712); assay: Cytochrome P450 Family 2 Subfamily C Member 9 (CYP2C9) small molecule antagonists: luciferase reporter qHTS assay (AID 1671198); also: nearly all actives have a fitted effect of over 50% in size; also: potency is read from the fitted curve at half-maximal effect; as to activity change, negative = inhibition: series mostly up to about 120 µM
Chain of Cytochrome P450 2C9 (Homo sapiens) (P11712 whole entry, looked up): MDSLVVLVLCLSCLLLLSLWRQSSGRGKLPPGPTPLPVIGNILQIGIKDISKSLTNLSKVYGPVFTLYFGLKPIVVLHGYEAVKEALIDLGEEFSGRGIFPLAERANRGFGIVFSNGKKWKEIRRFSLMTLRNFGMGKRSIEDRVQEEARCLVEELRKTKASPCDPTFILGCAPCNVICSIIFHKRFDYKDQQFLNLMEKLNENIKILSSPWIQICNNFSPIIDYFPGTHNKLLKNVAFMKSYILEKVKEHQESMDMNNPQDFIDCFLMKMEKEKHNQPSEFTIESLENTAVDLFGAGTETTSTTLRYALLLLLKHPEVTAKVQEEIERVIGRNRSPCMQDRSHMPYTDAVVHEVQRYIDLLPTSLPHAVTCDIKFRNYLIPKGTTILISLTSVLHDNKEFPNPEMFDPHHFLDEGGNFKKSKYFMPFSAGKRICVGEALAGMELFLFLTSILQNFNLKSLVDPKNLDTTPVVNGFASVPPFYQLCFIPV
How it was run: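 CYP2C9 activity was measured with a P450-Glo proluciferin substrate. Enzyme–substrate mix was held with compound for 10 min at room temperature, then NADPH regeneration solution was added for 1 h at 37C. Luciferin product was read as luminescence.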

[8] = biological target: Voltage-gated inwardly rectifying potassium channel KCNH2 (Homo sapiens) (UniProt Q12809); assay: Human Ether-a-go-go-Related Gene (hERG) channel small molecule antagonists: fluorescence cell-based qHTS assay (AID 1671200);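 also: hERG-expressing U2OS cells given a thallium stimulus after FluxOR II dye loading; series mostly up to about 77 µM; nearly all actives have a fitted effect of over 50% in size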
Chain of Voltage-gated inwardly rectifying potassium channel KCNH2 (Homo sapiens) (Q12809 whole entry, looked up): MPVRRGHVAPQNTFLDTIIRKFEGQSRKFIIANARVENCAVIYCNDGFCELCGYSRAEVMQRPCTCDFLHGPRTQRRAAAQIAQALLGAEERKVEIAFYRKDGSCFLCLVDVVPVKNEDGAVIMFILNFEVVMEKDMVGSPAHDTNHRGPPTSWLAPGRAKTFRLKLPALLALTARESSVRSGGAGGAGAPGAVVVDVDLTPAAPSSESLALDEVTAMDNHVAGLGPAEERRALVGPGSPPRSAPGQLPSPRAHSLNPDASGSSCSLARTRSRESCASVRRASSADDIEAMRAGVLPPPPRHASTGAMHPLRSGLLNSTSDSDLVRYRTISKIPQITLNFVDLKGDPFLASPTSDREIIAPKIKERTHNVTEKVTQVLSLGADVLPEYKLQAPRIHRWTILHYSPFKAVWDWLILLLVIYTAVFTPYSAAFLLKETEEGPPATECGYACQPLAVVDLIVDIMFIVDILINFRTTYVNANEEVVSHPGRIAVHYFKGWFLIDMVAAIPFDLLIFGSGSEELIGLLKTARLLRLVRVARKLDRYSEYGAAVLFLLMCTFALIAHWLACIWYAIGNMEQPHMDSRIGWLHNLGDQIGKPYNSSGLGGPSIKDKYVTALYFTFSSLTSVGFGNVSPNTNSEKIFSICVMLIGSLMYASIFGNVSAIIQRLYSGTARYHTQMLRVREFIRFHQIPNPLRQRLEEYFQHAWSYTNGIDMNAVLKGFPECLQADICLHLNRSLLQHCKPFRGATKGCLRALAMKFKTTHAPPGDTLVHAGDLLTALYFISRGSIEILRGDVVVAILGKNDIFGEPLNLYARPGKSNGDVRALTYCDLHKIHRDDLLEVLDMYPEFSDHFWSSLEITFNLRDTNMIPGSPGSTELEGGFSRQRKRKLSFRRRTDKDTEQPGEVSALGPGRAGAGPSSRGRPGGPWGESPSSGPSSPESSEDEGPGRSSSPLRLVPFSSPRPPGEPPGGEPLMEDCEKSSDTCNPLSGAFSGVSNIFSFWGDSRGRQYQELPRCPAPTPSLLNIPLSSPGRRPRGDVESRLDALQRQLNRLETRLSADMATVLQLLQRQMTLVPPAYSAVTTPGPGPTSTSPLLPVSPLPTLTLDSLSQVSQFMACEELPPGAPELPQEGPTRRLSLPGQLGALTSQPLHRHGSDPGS
How it was run: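 First, 1000 cells per well are seeded and cultured overnight at 37 C. Next, FluxOR II dye is loaded for 1 h at room temperature, protected from light. After 10 more minutes, stimulus is added and fluorescence is read.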

[9] = biological target: Cytochrome P450 3A4 (Homo sapiens) (UniProt P08684); assay: Cytochrome P450 Family 3 Subfamily A Member 4 (CYP3A4) small molecule antagonists: luciferase reporter qHTS assay (AID 1671201); also: nearly all actives have a fitted effect of over 50% in size; also: potency is read from the fitted curve at half-maximal effect; as to activity change, negative = inhibition: series mostly up to about 120 µM
Chain of Cytochrome P450 3A4 (Homo sapiens) (P08684 whole entry, looked up): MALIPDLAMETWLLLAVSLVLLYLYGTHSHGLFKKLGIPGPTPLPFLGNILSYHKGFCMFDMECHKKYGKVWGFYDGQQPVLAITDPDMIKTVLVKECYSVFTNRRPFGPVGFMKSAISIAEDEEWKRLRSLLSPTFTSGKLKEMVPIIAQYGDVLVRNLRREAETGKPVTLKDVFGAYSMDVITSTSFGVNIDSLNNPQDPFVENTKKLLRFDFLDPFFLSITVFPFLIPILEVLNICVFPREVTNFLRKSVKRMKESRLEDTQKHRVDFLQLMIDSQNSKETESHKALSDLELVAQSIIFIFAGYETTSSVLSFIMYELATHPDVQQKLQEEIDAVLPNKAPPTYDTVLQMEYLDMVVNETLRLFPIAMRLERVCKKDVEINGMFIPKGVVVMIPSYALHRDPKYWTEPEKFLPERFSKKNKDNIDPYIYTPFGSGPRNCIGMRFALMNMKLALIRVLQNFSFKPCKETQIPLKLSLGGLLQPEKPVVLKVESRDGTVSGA
How it was run: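 Enzyme and proluciferin substrate are mixed with test chemicals for 10 min, then NADPH regeneration system drives turnover for 1 h at room temperature. A detection reagent halts the reaction; luminescence after 20 min gives relative activity.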

[10] = biological target: Cytochrome P450 2C19 (Homo sapiens) (UniProt P33261); assay: Cytochrome P450 Family 2 Subfamily C Member 19 (CYP2C19) small molecule antagonists: luciferase reporter qHTS assay (AID 1671197); also: nearly all actives have a fitted effect of over 65% in size; also: potency is read from the fitted curve at half-maximal effect; as to activity change, negative = inhibition: series mostly up to about 120 µM
Chain of Cytochrome P450 2C19 (Homo sapiens) (P33261 whole entry, looked up): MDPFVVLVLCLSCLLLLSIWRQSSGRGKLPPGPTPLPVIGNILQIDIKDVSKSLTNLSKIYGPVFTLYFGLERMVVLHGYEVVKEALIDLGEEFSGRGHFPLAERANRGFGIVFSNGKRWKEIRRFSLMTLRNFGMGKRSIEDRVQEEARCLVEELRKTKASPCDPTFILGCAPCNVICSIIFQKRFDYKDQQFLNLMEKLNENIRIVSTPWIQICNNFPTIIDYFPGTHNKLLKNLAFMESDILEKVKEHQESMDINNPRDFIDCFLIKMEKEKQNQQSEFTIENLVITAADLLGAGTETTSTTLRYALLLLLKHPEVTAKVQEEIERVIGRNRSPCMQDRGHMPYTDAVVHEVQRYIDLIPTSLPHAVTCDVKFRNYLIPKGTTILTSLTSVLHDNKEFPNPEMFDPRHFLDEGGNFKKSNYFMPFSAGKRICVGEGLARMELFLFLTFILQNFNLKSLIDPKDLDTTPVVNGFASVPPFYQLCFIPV
How it was run: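 Enzyme-substrate mix with proluciferin substrate (P450-Glo CYP2C19 system) preincubated with compounds 10 min at room temperature; NADPH regeneration solution added, 37C for 1 h; detection reagent stops reaction, luminescence read after 20 min. Ketoconazole positive control.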

[11] = biological target: Cytochrome P450 1A2 (Homo sapiens) (UniProt P05177); assay: Cytochrome P450 Family 1 Subfamily A Member 2 (CYP1A2) small molecule antagonists: luciferase reporter qHTS assay (AID 1671199); also: nearly all actives have a fitted effect of over 50% in size; also: potency is read from the fitted curve at half-maximal effect; as to activity change, negative = inhibition: series mostly up to about 120 µM
Chain of Cytochrome P450 1A2 (Homo sapiens) (P05177 whole entry, looked up): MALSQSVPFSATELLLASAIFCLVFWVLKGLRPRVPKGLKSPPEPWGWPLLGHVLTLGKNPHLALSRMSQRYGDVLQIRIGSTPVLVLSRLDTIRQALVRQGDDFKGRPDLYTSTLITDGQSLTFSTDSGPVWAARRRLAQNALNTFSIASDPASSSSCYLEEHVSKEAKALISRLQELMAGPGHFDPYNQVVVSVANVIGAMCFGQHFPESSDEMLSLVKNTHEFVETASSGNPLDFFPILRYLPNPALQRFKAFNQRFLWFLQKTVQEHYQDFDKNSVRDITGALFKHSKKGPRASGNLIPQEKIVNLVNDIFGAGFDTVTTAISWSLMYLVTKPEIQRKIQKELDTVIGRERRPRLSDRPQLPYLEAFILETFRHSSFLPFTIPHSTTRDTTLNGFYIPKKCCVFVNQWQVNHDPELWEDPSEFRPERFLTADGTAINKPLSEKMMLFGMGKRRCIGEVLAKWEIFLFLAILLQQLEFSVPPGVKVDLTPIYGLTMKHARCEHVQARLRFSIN
How it was run: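 Signal from luciferin formed by CYP1A2 from a proluciferin substrate is read as luminescence, expressed in relative luminescence units. Compounds sit with enzyme 10 min, NADPH-driven reaction runs 1 h, all at room temperature.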

[12] = biological target: Cytochrome P450 2D6 (Homo sapiens) (UniProt P10635); assay: Cytochrome P450 Family 2 Subfamily D Member 6 (CYP2D6) small molecule antagonists: luciferase reporter qHTS assay (AID 1671196); also: nearly all actives have a fitted effect of over 50% in size; also: potency is read from the fitted curve at half-maximal effect; as to activity change, negative = inhibition: series mostly up to about 120 µM
Chain of Cytochrome P450 2D6 (Homo sapiens) (P10635 whole entry, looked up): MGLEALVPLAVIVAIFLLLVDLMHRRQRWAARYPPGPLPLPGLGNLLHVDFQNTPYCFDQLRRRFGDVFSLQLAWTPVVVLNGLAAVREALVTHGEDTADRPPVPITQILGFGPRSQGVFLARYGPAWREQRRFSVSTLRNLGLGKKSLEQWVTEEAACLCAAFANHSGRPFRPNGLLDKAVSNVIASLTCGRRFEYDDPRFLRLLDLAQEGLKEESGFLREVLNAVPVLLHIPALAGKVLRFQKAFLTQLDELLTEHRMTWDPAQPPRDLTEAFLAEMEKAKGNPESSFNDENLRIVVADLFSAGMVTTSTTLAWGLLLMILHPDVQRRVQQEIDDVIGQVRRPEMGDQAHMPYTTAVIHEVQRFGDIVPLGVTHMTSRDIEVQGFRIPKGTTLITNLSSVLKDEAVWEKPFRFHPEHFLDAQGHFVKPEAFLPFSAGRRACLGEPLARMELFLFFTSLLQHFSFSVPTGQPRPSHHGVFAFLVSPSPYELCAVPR
How it was run: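 Inhibition of CYP2D6 was gauged by loss of luminescence, since light produced tracks the luciferin generated from a proluciferin substrate. A 10 min room-temperature preincubation preceded 1 h NADPH-supported turnover.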

[13] = biological target: Nuclear receptor subfamily 1 group I member 2 (Rattus norvegicus) (UniProt Q9R1A7); assay: Rat pregnane X receptor (rPXR) activation by small molecules, qHTS assay (AID 1346983); conditions: rPXR luciferase reporter cells, One-Glo luminescence, 24 h; stronger effect = higher value; also: nearly all actives have a fitted effect of over 20% in size
Chain of Nuclear receptor subfamily 1 group I member 2 (Rattus norvegicus) (Q9R1A7 whole entry, looked up): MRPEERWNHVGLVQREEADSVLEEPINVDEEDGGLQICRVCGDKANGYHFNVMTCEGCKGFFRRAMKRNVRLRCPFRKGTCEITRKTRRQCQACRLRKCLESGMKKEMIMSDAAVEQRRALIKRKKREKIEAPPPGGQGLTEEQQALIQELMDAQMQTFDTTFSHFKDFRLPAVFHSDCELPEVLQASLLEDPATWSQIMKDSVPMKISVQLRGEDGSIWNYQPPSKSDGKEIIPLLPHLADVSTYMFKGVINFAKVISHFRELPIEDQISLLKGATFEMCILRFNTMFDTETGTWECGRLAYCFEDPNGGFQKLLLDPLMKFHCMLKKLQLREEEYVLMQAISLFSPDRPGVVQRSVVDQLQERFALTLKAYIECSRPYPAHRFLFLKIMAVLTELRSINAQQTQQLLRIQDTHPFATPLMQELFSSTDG
How it was run: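 Cell-based rPXR luciferase reporter assay, 2,000 cells per well, rested 5hr at 37 C before compound addition in DMSO, then 24 hr at 37 C. One-Glo reagent was added and luminescence read after 30 min at room temperature.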

[14] = biological target: Nuclear receptor subfamily 1 group I member 2 (Homo sapiens) (UniProt O75469); assay: CYP3A4 induction through human pregnane X receptor (PXR) by small molecules, qHTS assay (AID 1346984); also: nearly all actives have a fitted effect of over 40% in size
How it was run: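 DPX-2 reporter cells; 24h cpd, 37C; Luciferin-IPA 3uM final x3h; One-Glo 30 min RT; lumi read.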

[15] = biological target: Nuclear receptor subfamily 1 group I member 2 (Homo sapiens) (UniProt O75469); assay: Human pregnane X receptor (PXR) activation by small molecules, qHTS assay (AID 1346985); also: nearly all actives have a fitted effect of over 40% in size
How it was run: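 DPX-2 cells (HepG2 co-transfected with a PXR response element and a CYP3A4-promoter luciferase construct) were seeded at 2,000 per well, rested 5 hr at 37C, then exposed to DMSO-dissolved compounds for 24 hr. Activation was read as luciferase luminescence.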
% is scaled to controls: 0 for no effect and ±100 for the full control effect.

ClCCl
inactive: Potency [1] | Potency [2] | Potency [3] | Potency [4] | Potency [5] | Potency [6] | Potency [7] | Potency [8] | Potency [9]

CC(=O)CC(=O)Nc1ccc(S(=O)(=O)O)cc1
inactive: Potency [1] | Potency [2] | Potency [3] | Potency [4] | Potency [5] | Potency [10] | Potency [7] | Potency [11] | Potency [8] | Potency [9]

CCO[Si](OCC)(OCC)OCC
inactive: Potency [1] | Potency [2] | Potency [3] | Potency [4] | Potency [5] | Potency [6] | Potency [10] | Potency [7] | Potency [8] | Potency [9]

CCCCCCCCCCCC(=O)OCC(C)OC(=O)CCCCC(=O)O (configuration not stated)
active: Potency [7] 7.76 µM | Potency [9] 8.71 µM
inactive: Potency [1] | Potency [2] | Potency [3] | Potency [4] | Potency [5] | Potency [6] | Potency [10] | Potency [8]

Cc1c(N)cccc1C(F)(F)F
active: Potency [11] 13.8 µM
inactive: Potency [1] | Potency [2] | Potency [3] | Potency [4] | Potency [5] | Potency [6] | Potency [10] | Potency [8] | Potency [9]

CN(C)CCN1CCN(c2cccc(Cl)c2)C1=O
inactive: Potency [1] | Potency [2] | Potency [3] | Potency [4] | Potency [5] | Potency [6] | Potency [10] | Potency [7] | Potency [8] | Potency [9]

CCCC(=O)OCOC(=O)C1=C(C)NC(C)=C(C(=O)OC)C1c1cccc(Cl)c1Cl (configuration not stated)
inactive: Potency [1] | Potency [2] | Potency [3] | Potency [4] | Potency [5] | Potency [12]
active: Potency [10] 1.74 µM | Potency [7] 2.19 µM

NC[C@H]1O[C@H](O[C@H]2[C@H](O[C@@H]3O[C@H](CO)[C@@H](O)[C@H]3O)C(O)[C@H](N)C[C@@H]2N)[C@H](N)[C@@H](O)[C@@H]1O (some centres not stated)
inactive: activity change, negative = cytotoxicity [1] 22.9% [at 8.39 µM] | caspase activation [2] -1.04% [at 8.39 µM] | activity change, negative = cytotoxicity [3] 6.09% [at 8.39 µM] | caspase-3/7 activation [4] -0.0652% [at 8.39 µM] | activity change, negative = cytotoxicity [5] 8% [at 8.39 µM] | max activation [13] 3.62% | activity change, negative = inhibition [12] -0.538% [at 10.5 µM] | activity change, negative = inhibition [7] 2.46% [at 10.5 µM] | activity change, negative = inhibition [8] -0.219% [at 6.97 µM]

O=C1C(c2[nH]c3ccc(S(=O)(=O)O)cc3c2O)=Nc2ccc(S(=O)(=O)O)cc21
inactive: Potency [1] | Potency [2] | Potency [3] | Potency [4] | Potency [5] | Potency [6] | Potency [8] | Potency [9]
active: Potency [10] 79.6 µM

CN1CCN2c3ccccc3Cc3ccccc3C2C1 (configuration not stated)
inactive: Potency [1] | Potency [2] | Potency [3] | Potency [4] | Potency [5] | Potency [10] | Potency [9]

Oc1c(I)cc(Cl)c2cccnc12
inactive: Potency [1] | Potency [2] | Potency [4] | Potency [5] | Potency [8]
active: Potency [3] 27.3 µM and 29.8 µM | Potency [6] 24.3 µM and 23.7 µM

COc1c(C)c2c(c(O)c1C/C=C(\C)CCC(=O)OCCN1CCOCC1)C(=O)OC2
inactive: Potency [1] | Potency [2] | Potency [4] | Potency [5] | max activation [13] -3.72% | Potency [14] | Potency [15] | Potency [10] | Potency [11] | Potency [8]
active: Potency [3] 841 nM

CCCC(=O)OC(C)(C)Cc1ccccc1
inactive: Potency [1] | Potency [2] | Potency [3] | Potency [4] | Potency [5] | Potency [8]

O=C1NC(=O)[C@@H]2CC=CC[C@H]12
inactive: Potency [1] | Potency [2] | Potency [3] | Potency [4] | Potency [5] | Potency [8]

Clc1nnc(Cl)c2ccccc12
inactive: Potency [1] | Potency [2] | Potency [3] | Potency [4] | Potency [5] | Potency [10] | Potency [7] | Potency [8] | Potency [9]

C=CCCC(=O)/C=C/C1C(C)=CCCC1(C)C (configuration not stated)
active: Potency [6] 27.3 µM | Potency [10] 17.8 µM | Potency [9] 17.8 µM
inactive: Potency [1] | Potency [2] | Potency [3] | Potency [4] | Potency [5] | Potency [11]

CC1=Nc2ccccc2C1(C)C
inactive: Potency [1] | Potency [2] | Potency [3] | Potency [4] | Potency [5] | Potency [8]
active: Potency [12] 71.1 µM | Potency [10] 63.4 µM | Potency [7] 40 µM | Potency [11] 63.4 µM | Potency [9] 63.4 µM

O=C(Oc1ccccc1)Oc1ccccc1
active: Potency [10] 79.3 µM | Potency [11] 35.4 µM
inactive: Potency [1] | Potency [2] | Potency [3] | Potency [4] | Potency [5] | Potency [12] | Potency [8] | Potency [9]

Cl[Si](Cl)(c1ccccc1)c1ccccc1
inactive: Potency [1] | Potency [2] | Potency [3] | Potency [4] | Potency [8]
active: Potency [10] 20.5 µM | Potency [7] 23 µM | Potency [11] 64.8 µM | Potency [9] 5.14 µM

COc1cc(C)ccc1O
inactive: Potency [1] | Potency [2] | Potency [3] | Potency [4] | Potency [6] | Potency [12] | Potency [8] | Potency [9]
active: Potency [10] 56.4 µM | Potency [11] 39.9 µM

Cc1cc(C(C#N)c2ccc(Cl)cc2)c(Cl)cc1NC(=O)c1cc(I)cc(I)c1O (configuration not stated)
active: Potency [1] 16.8 µM | Potency [10] 8.71 µM
inactive: Potency [2] | Potency [4] | max activation [13] -15.9% | Potency [14] | Potency [15] | Potency [12] | Potency [11] | Potency [8] | Potency [9]

CN(C)Cc1cc(C(C)(C)C)c(O)c(C(C)(C)C)c1
active: Potency [10] 10 µM | Potency [7] 11.2 µM
inactive: Potency [1] | Potency [2] | Potency [3] | Potency [5]

CC(CO)Oc1ccccc1 (configuration not stated)
inactive: Potency [1] | Potency [2] | Potency [3] | Potency [5] | Potency [6] | Potency [7] | Potency [8] | Potency [9]
active: Potency [12] 41.2 µM | Potency [10] 36.7 µM

S=c1nccc[nH]1
active: Potency [12] 31.8 µM | Potency [10] 31.8 µM | Potency [7] 20 µM
inactive: Potency [1] | Potency [2] | Potency [3] | Potency [5] | Potency [6] | Potency [8] | Potency [9]

Cc1cccc2cccnc12
active: Potency [10] 70.5 µM
inactive: Potency [1] | Potency [2] | Potency [3] | Potency [5] | Potency [6] | Potency [12] | Potency [7] | Potency [8] | Potency [9]
